7 compounds from PubChem BioAssay (NCATS) can be followed below.

Assay [1] is described as follows: qHTS assay for small molecule antagonists of peroxisome proliferator-activated receptor delta signaling (AID 588535; active = well fitted inhibition curve with a large enough effect in the signal ratio, with a control signal flat, not every such curve was filed as active; the % refers to the signal ratio;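 as to max response: cells co-treated with a PPAR-delta agonist as stimulator during compound exposure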). The conditions noted are these: HEK293T PPARd-UAS-bla, beta-lactamase FRET ratio, 18 h; 460 nm channel. A digest of the protocol:
(§1)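 Compounds tested in titration on PPAR-delta-UAS-bla HEK293T cells grown in charcoal/dextran-stripped serum (2%); beta-lactamase activity read via CCF4 emission at 460 and 530 nm.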

Assay [2] deals with Peroxisome proliferator-activated receptor delta (Homo sapiens) (UniProt Q03181). The assay is described as above. The conditions noted are these: HEK293T PPARd-UAS-bla, beta-lactamase FRET ratio, 18 h; series mostly up to 76.7 µM. An outline of the steps:
as §1

The target of assay [3] is Peroxisome proliferator-activated receptor gamma (Homo sapiens) (UniProt P37231). Kind of assay: qHTS assay for small molecule agonists of peroxisome proliferator-activated receptor gamma signaling (AID 588536; active = well fitted curve in the direction sought with a large enough effect in the signal ratio, with a control signal flat, not every such curve was filed as active; the % refers to the signal ratio). The conditions noted are these: HEK293 PPARg-UAS-bla, beta-lactamase ratio, 16 h, percent of rosiglitazone response, DMSO as zero; series mostly up to 76.7 µM. A digest of the protocol: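 Beta-lactamase reporter read-out: CCF4 fluorescence (ex 405, em 460/530 nm) after 2 h at RT. HEK293 GeneBLAzer cells were treated for 16 h at 37 C. Hill fits gave EC50 and efficacy versus 2 uM rosiglitazone (100%) and DMSO (0%).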
Sequence of Peroxisome proliferator-activated receptor gamma (Homo sapiens) (P37231 whole entry, looked up): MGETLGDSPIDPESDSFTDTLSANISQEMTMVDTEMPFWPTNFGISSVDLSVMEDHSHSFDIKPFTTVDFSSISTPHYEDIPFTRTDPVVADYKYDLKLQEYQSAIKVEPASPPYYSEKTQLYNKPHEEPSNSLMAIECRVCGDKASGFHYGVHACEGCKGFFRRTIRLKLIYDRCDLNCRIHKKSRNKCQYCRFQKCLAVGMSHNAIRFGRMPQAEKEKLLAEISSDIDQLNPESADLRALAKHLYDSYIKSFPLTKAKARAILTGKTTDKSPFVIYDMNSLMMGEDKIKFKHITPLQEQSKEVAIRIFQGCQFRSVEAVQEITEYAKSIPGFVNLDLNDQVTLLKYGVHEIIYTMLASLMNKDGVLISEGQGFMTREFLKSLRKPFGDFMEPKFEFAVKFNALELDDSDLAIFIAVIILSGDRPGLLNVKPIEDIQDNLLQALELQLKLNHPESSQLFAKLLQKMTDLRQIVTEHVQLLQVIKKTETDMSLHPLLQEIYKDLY
(Quantitative high-throughput screening tests each substance at several concentrations.)

Assay [4] addresses Vitamin D3 receptor (Homo sapiens) (UniProt P11473). Kind of assay: qHTS assay for small molecule antagonists of vitamin D receptor signaling (AID 588541; calls by dose curve;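 also: receptor activated by calcitriol during compound treatment; % is scaled to controls: 0 for no effect and ±100 for the full control effect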). The conditions noted are these: HEK293T VDR-UAS-bla, beta-lactamase ratio, antagonist mode; series mostly up to 76.7 µM. A digest of the protocol:
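VDR-UAS-bla HEK293T cells (2000/well, 2% charcoal-stripped FBS) were treated with titrated compounds plus 1-alpha,25-dihydroxyvitamin D3 (50 nM or 3 nM final) for 16 h at 37 C. CCF4 beta-lactamase fluorescence was read; Hill fits gave IC50.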

For assay [5] the target is unchanged. Briefly: qHTS assay for small molecule agonists of vitamin D receptor signaling (AID 588543; calls by dose curve;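 also: 0% = DMSO basal and 100% = reference agonist control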). The conditions noted are these: HEK293T VDR-UAS-bla, beta-lactamase ratio, 16 h; series mostly up to 76.8 µM. A digest of the protocol: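 GeneBLAzer VDR-UAS-bla HEK293T cells in 2% charcoal-stripped FBS medium were dosed with compound titrations for 16 h at 37 °C; CCF4 β-lactamase readout (405 nm ex, 460/530 nm em). EC50 and efficacy from Hill fits, normalized to 50 nM calcitriol (100%) and DMSO (0%).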

Assay [6] in a line: qHTS assay for small molecule antagonists of retinoid X receptor alpha signaling (AID 588546; active = well fitted inhibition curve with a large enough effect in the signal ratio, with a control signal flat, not every such curve was filed as active; the % refers to the signal ratio;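 also: cells stimulated with 9-cis-retinoic acid as agonist; % is scaled to controls: 0 for no effect and ±100 for the full control effect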). The conditions noted are these: HEK293T RXRa-UAS-bla, beta-lactamase ratio, antagonist mode; measured here: W530 green channel, cytotoxicity proxy. A digest of the protocol: (§2)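 Beta-lactamase reporter inhibition, read as CCF4 fluorescence ratio (ex 405, em 460/530 nm) after 2 h at RT. HEK293T UAS-bla cells, 2500/well, were stimulated with 9-cis-RA at 500 or 100 nM final alongside test compound for 18 h at 37 C.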

Assay [7] addresses Retinoic acid receptor RXR-alpha (Homo sapiens) (UniProt P19793). The description is as above. The conditions noted are these: HEK293T RXRa-UAS-bla, beta-lactamase ratio, antagonist mode. A digest of the protocol: as §2
Assay [8] is described as follows: qHTS assay for environmental chemicals that activate the Aryl hydrocarbon Receptor (AhR) signaling pathway (AID 651777). Also: % of control where 0% means no effect; nearly all actives have a fitted effect of over 15% in size. The conditions noted are these: 1A2-DRE human hepatoma cells, luciferase, 24 h; activation: stronger effect = higher value. An outline of the steps:
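Measured luciferase activity, read 30 min after One-Glo addition at room temperature, from human hepatoma cells bearing a dioxin response element–CYP1A2 promoter reporter and exposed to compound for 24 hr at 37 C.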

In assay [9] the target is Peroxisome proliferator-activated receptor alpha (Homo sapiens) (UniProt Q07869). Kind of assay: qHTS assay for small molecule agonists of the peroxisome proliferator-activated receptor alpha (PPARalpha) signaling pathway (AID 651778). Also: % of control where 0% means no effect. The conditions noted are these: PathHunter PPARalpha complementation, chemiluminescence, 6 h; max response: stronger effect = higher value. A digest of the protocol:
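Cells plated at 2,000/well and held overnight at 37 C, 5% CO2, then compound added by pin tool for 6 hr; after PathHunter detection reagent and 60 min at room temperature, chemiluminescence from enzyme complementation was read.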

A short description of assay [10]: qHTS assay for small molecule agonists of the antioxidant response element (ARE) signaling pathway measured by Nrf2-dependant transcriptional activity (AID 720636; active = well fitted curve in the direction sought with a large enough effect in the repeat runs; an effect the other way counts as inactive or inconclusive; also: % of control where 0% means no effect). The conditions noted are these: ARE-luc HepG2, Nrf2 luciferase reporter, 16 h; series mostly up to 92.4 µM. A digest of the protocol: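 In HepG2 cells engineered with an Nrf2-responsive luciferase gene, ARE induction was quantified as luminescence after 16 hr compound treatment at 37 C.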

Assay [11] is described as follows: qHTS assay for small molecule agonists of the antioxidant response element (ARE) signaling pathway measured by Nrf2-dependant transcriptional activity - cell viability counter screen (AID 720653; active = well fitted curve in the direction sought with a large enough effect in the repeat runs; an effect the other way counts as inactive or inconclusive; also: % is scaled to controls: 0 for no effect and ±100 for the full control effect). The conditions noted are these: ARE-bla HepG2 viability, CellTiter-Glo ATP luminescence, 16 h; max response: stronger effect = lower value. An outline of the steps: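 ARE-bla HepG2 cells (2,000/well) rested 5 hrs at 37C/5% CO2, then exposed to compounds in DMSO for 16 hrs. Viability was read in the same wells as intracellular ATP by luminescence, 30 min at room temperature after reagent addition.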

Assay [12] can be described thus: qHTS assay for cell viability of HEK293 cells (AID 743288). Also: % is scaled to controls: 0 for no effect and ±100 for the full control effect; nearly all actives have a fitted effect of over 50% in size. The conditions noted are these: ATP luminescence (CellTiter-Glo), 18 h; max response: stronger effect = lower value. An outline of the steps: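 After 18 h compound exposure at 37 C, parental HEK293 cells (2,000/well) are lysed with CellTiter-Glo and luminescence is read following 30 min at room temperature.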
Assay [13] in a line: qHTS assay for small molecule agonists of retinoid X receptor alpha signaling (AID 588544; calls by dose curve;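 as to activation: 0% = DMSO basal wells and 100% = reference agonist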). The conditions noted are these: HEK293T RXRa-UAS-bla, beta-lactamase reporter, 18 h; 530 nm emission.
For assay [14], the target named is Retinoic acid receptor RXR-alpha (Homo sapiens) (UniProt P19793). The assay is described as above. The conditions noted are these: HEK293T RXRa-UAS-bla, beta-lactamase reporter, 18 h; series mostly up to 76.7 µM.
Sequence of Retinoic acid receptor RXR-alpha (Homo sapiens) (P19793 whole entry, looked up): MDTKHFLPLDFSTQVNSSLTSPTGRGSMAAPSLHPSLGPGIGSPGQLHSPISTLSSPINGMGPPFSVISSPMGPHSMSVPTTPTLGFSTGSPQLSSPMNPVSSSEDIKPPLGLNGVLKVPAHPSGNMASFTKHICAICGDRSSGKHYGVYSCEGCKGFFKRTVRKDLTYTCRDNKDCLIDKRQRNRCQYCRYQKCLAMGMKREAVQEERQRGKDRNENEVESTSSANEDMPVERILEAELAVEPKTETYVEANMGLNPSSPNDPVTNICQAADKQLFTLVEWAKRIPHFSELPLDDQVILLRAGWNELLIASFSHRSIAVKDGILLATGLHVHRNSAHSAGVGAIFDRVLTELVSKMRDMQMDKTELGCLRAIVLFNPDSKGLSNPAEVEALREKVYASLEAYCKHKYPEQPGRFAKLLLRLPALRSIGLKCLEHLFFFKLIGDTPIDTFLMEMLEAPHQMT
Assay [15] deals with Thyroid hormone receptor beta (Homo sapiens) (UniProt P10828). Kind of assay: qHTS assay for small molecule agonists of thyroid hormone receptor beta signaling (AID 588545; calls by dose curve). The conditions noted are these: TR-UAS-bla GripTite HEK 293, beta-lactamase ratio, agonist mode, 18 h; series mostly up to 76.7 µM. A digest of the protocol: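 HEK 293 TR-UAS-bla; agonist mode; 18 hrs, 37 C; CCF4, ex 405/em 460 and 530 nm; norm. T3 10 nM = 100%, DMSO = 0%; Hill fit → EC50, efficacy.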
Sequence of Thyroid hormone receptor beta (Homo sapiens) (P10828 whole entry, looked up): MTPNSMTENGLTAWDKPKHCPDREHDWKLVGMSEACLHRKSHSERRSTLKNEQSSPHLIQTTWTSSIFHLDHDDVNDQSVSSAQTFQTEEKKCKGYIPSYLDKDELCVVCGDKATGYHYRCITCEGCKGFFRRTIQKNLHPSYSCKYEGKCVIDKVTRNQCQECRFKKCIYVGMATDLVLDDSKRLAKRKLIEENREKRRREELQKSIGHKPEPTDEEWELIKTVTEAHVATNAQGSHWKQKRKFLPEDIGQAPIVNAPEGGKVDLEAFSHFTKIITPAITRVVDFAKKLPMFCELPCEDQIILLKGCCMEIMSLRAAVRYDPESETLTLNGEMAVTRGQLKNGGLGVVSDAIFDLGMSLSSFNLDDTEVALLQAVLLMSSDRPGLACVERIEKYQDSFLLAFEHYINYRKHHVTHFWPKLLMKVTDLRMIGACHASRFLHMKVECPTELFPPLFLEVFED

Assay [16] in a line: qHTS assay for small molecule activators of the p53 signaling pathway (AID 651743; active = well fitted activation curve with a large enough effect in the signal ratio, not every such curve was filed as active; the % refers to the signal ratio; also: % of control where 0% means no effect). The conditions noted are these: HCT-116 p53RE-bla, beta-lactamase FRET ratio, 16 h; activation: stronger effect = higher value. An outline of the steps: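 Here HCT-116 cells with an integrated p53-responsive beta-lactamase gene were incubated with compounds (16 hours, 37 C) after a 5-hour plating period; beta-lactamase activity was detected as fluorescence intensity via B/G FRET substrate.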

Assay [17] is described as follows: qHTS assay for cell viability of the p53RE-bla HCT-116 cell line (AID 743292). Also: % is scaled to controls: 0 for no effect and ±100 for the full control effect; nearly all actives have a fitted effect of over 55% in size. The conditions noted are these: p53RE-bla HCT-116 viability, ATP luminescence, 16 h; series mostly up to 95 µM. A digest of the protocol:
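Intracellular ATP of p53RE-bla HCT-116 cells measured by luciferase luminescence following 16 h compound incubation at 37 C; DMSO-only wells served as vehicle controls.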

In assay [18] the target is Nuclear receptor subfamily 1 group I member 2 (Rattus norvegicus) (UniProt Q9R1A7). Kind of assay: qHTS assay for small molecule activators of the rat pregnane X receptor (rPXR) signaling pathway (AID 651751; call rule not given here; also: 0% is about no effect). The conditions noted are these: rPXR reporter cells, luciferase (One-Glo), 24 h.
Sequence of Nuclear receptor subfamily 1 group I member 2 (Rattus norvegicus) (Q9R1A7 whole entry, looked up): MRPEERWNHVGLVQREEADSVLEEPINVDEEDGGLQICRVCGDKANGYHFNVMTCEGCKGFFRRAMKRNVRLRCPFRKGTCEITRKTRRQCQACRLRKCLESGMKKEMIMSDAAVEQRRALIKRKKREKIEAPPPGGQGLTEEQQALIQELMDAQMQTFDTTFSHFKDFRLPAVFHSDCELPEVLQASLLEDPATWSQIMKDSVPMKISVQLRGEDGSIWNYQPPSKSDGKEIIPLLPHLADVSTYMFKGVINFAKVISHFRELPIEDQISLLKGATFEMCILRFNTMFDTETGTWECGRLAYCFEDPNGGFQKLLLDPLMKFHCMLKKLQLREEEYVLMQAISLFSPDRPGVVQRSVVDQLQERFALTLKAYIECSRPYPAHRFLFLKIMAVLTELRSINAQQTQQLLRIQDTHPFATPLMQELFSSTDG
Assay [19] in a line: qHTS assay for small molecule activators of the human pregnane X receptor (PXR) signaling pathway (AID 720659; call rule not given here; also: 0% is about no effect). The conditions noted are these: DPX-2 HepG2 CYP3A4-luciferase, 24 h; series mostly up to 92.3 µM.
A short description of assay [20]: qHTS assay for small molecule activators of the nuclear factor-kappa B (NF-kB) signaling pathway (AID 651749; active = well fitted activation curve with a large enough effect in the signal ratio; the % refers to the signal ratio; also: % of control where 0% means no effect). The conditions noted are these: NF-kB-bla ME-180 cells, beta-lactamase FRET ratio, 16 h; activation: stronger effect = higher value. A digest of the protocol:
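Beta-lactamase reporter expression, controlled by NF-kB response elements in ME-180 cells, was quantified fluorometrically via FRET disruption; cells at 2,000/well had been incubated with 23 nL test compound for 16 hr.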

Results filed as inconclusive are left out. Activity calls are given as the source filed them. Unless noted, calls follow the shape of the dose curve; as a rule, active = well fitted curve in the direction sought with a large enough effect; inconclusive = small, poorly fitted or top-dose-only effect, or another doubt; inactive = no such curve, though single readings can be large; an effect the other way counts as inactive or inconclusive.

Sequence of Peroxisome proliferator-activated receptor alpha (Homo sapiens) (Q07869 whole entry, looked up): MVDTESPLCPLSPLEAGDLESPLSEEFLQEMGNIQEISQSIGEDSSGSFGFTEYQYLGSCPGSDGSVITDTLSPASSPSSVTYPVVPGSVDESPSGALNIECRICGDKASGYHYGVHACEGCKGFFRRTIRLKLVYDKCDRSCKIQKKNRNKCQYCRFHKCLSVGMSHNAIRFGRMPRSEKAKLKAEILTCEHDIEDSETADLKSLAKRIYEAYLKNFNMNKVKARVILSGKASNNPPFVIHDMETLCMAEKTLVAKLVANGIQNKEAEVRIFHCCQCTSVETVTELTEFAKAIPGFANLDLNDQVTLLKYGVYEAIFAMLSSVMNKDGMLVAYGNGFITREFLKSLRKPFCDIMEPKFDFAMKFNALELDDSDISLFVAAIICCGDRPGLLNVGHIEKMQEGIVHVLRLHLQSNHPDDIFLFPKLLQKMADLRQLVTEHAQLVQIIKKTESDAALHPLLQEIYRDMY
Sequence of Peroxisome proliferator-activated receptor delta (Homo sapiens) (Q03181 whole entry, looked up): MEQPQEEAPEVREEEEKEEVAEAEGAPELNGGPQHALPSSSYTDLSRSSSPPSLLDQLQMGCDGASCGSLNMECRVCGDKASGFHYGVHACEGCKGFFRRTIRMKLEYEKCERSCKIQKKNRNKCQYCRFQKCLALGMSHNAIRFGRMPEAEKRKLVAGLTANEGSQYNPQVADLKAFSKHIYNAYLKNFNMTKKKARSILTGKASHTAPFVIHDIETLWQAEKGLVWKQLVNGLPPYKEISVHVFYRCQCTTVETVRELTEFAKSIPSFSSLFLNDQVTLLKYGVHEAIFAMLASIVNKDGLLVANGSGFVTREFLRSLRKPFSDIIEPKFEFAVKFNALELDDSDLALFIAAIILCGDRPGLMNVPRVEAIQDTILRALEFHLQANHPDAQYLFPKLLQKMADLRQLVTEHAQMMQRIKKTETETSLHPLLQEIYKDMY
Sequence of Vitamin D3 receptor (Homo sapiens) (P11473 whole entry, looked up): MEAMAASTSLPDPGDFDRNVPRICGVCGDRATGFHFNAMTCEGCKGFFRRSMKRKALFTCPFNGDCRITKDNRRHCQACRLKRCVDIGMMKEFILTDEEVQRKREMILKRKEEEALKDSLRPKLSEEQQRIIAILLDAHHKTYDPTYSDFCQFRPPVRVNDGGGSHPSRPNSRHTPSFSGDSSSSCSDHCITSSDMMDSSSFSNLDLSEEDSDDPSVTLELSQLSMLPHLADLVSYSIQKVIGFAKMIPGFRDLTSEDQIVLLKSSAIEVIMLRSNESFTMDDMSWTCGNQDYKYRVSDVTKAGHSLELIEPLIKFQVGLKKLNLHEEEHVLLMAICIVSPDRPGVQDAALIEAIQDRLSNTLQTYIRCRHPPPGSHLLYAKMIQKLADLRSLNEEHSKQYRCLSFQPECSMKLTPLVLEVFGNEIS

In the case of `Cn1sccc1=O`, the max response in assay [1] is -3.21%; in assay [6], -13.8%; in assay [7], 7.99% (inactive); in [9], -2.31% (inactive); in assay [11], -9.28% (inactive); in assay [12], -4.03% (inactive). The Potency entry in assay [2], in [4] and in assay [10] was “inactive” each time. The result in assay [3] and in assay [5] was inactive. For the same compound, the activation in [8] is -0.202% (inactive).

Take `CC(=O)OC(C)(C)C1CC=C(C)CC1` (configuration not stated): the max response in [1] is -21.5%; in [13] it was -9.79%; in assay [6], -19.2%; in [7] it was -1.89% (inactive); in assay [9], -5.04% (inactive); in assay [11], -6.08% (inactive). Besides, the figures for the max response in [12] and in [18] were -11.3% (inactive) and -1.76% (inactive), respectively. Besides, the Potency result in [2], in [4], in assay [14], in assay [15], in assay [10] and in assay [17] was “inactive” throughout. Moreover, the outcome in assay [3], in assay [5] and in assay [19] was inactive. In addition, the activation in [16] is -1.29% (inactive); in assay [8], -2.57% (inactive).

`CC(=O)OC1CCC(C(C)(C)C)CC1` (configuration not stated): the max response in [1] was -10.4%; in [13], -2.86%; in [6], -1.04%; in [7], -6.71% (inactive); in assay [9], -0.283% (inactive); in [11] it was 0.584% (inactive). For the same compound, the max response in assay [12] is -10.3% (inactive); in [18], 4.95% (inactive). Further, the Potency result in assay [2], in assay [4], in assay [14], in assay [15], in [10] and in assay [17] was “inactive” in each case. Moreover, the result in assay [5] and in [19] was inactive. Moreover, the values for the activation in assay [16] and in assay [8] were -2.06% (inactive) and 3.13% (inactive), respectively.

Consider `CCCCOCC(C)OCC(C)O` (configuration not stated), for which the max response in assay [1] was -19.2%; in assay [13], -14.7%; in [6] it was -15.5%; in assay [7] it was -6.81% (inactive); in assay [9] it was -0.312% (inactive); in [11] it was 8.96% (inactive). The max response in assay [12] was 0.272% (inactive); in [18], 2.61% (inactive). Also, the Potency entry in assay [2], in assay [4], in assay [14], in assay [15] and in [10] was “inactive” each time. The outcome in [3], in assay [5] and in [19] was inactive. Moreover, the activation in [20] was -0.368% (inactive); in assay [8], 0.285% (inactive).

On to `CCCCCCCCC(=O)O`, for which the max response in assay [1] was -26.9%; in [13], -21.9%; in assay [6], -8.04%; in assay [7], -41.9% (inactive); in assay [9], 1.35% (inactive); in assay [11] it was -7.02% (inactive). Besides, the max response was -14.6% (inactive) in assay [12] and -1.4% (inactive) in [18]. Further, the Potency result in [2], in assay [14], in [10] and in assay [17] was “inactive” throughout. Moreover, the activation in assay [16] was 4.29% (inactive); in assay [8] it was 2.74% (inactive). Also, in assay [19], the compound was classed as inactive.

For `CCCCOCCOCCOCCO`, the max response is -4.48% in assay [1]; -9.78% in assay [13]; 1.39% in assay [6]; -1.08% (inactive) in assay [7]; -1.01% (inactive) in assay [9]; 5.3% (inactive) in assay [11]. In addition, the max response in assay [12] was -2.85% (inactive); in assay [18] it was 2.44% (inactive). The Potency entry in assay [2], in assay [4], in assay [14], in assay [15], in assay [10] and in assay [17] was “inactive” in each case. In addition, the result in assay [3], in [5] and in [19] was inactive. Moreover, the activation was 2.9% (inactive) in assay [16], -0.915% (inactive) in assay [20] and 1.2% (inactive) in assay [8].

As for `CC1(C)C(C=C(Cl)Cl)[C@H]1C(=O)OCc1cccc(Oc2ccccc2)c1` (some centres not stated), the max response in assay [1] was 35.5%; in assay [6] it was -16.1%; in assay [7], -0.468% (inactive); in [9], -1.89% (inactive); in [11], -12.3% (inactive); in assay [12], -12.9% (inactive). The Potency result in assay [2], in assay [4], in assay [10] and in assay [17] was “inactive” each time.
